Z-score and composite z-score data for 9 compounds are collected here from PubChem BioAssay.

A short description of experiment [1]: HepG2 liver cancer cell viability effects, profiling panel, resazurin fluorescence, 24 h, PK04 Diversity Set (AID 1172). To be noted: higher = more signal.
Experiment [2] is described as follows: basal S. cerevisiae growth modulation, no modifier, primary screen, OD600, strain BY4716, 24 h, basal condition (AID 1173). Conditions: OD600, 24 h, higher = more signal, called active from +8 up or from −8 down.
The nature of experiment [3]: MM1S myeloma cell viability, profiling panel, resazurin fluorescence, basal, 24 h, PK04 Diversity Set (AID 1174).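 Note: MM1S multiple myeloma cell line.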 To be noted: higher = more signal, called active from +8 up or from −8 down.
The target in experiment [4] is Dihydroorotate dehydrogenase (quinone), mitochondrial (Plasmodium falciparum (isolate 3D7)) (UniProt Q08210). The experiment is described as follows: PfDHODH enzyme inhibitors, primary screen, biochemical, C-terminal His tag, absorbance 600 nm (AID 1175).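 Note: recombinant parasite enzyme with a five histidine tag at its C terminus.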 Conditions: DCIP absorbance 600 nm, higher = more signal, called active from +8 up or from −8 down.
Sequence of Dihydroorotate dehydrogenase (quinone), mitochondrial (Plasmodium falciparum (isolate 3D7)) (Q08210 whole entry, looked up): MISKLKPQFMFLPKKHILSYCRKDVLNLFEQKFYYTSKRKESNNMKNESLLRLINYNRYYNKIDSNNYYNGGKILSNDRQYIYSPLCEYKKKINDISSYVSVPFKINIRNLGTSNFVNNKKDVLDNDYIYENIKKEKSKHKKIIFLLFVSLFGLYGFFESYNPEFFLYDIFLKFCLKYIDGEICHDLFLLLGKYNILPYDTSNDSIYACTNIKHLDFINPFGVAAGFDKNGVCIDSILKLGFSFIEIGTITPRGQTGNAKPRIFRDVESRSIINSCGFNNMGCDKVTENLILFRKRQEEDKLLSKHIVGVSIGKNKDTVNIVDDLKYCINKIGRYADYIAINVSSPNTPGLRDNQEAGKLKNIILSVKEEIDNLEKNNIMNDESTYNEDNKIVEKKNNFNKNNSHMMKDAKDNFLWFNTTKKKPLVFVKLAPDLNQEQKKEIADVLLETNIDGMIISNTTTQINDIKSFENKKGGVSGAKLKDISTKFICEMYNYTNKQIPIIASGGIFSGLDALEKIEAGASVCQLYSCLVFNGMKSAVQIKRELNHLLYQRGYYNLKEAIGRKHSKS
Experiment [5] is described as follows: P. aeruginosa biofilm formation inhibitors, primary screen, strain PAO1, LB-PBS medium, absorbance 600 nm (AID 1176). To be noted: P. aeruginosa PAO1 growth/biofilm, A600, 12 h; higher = more signal.
Experiment [6] is described as follows: S. cerevisiae RM11-1a growth modifiers, primary screen, strain RM11-1a, OD600, basal, 24 h (AID 1177).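 Note: cultures grown under basal conditions with no added stressor.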 Conditions: OD600, 24 h, higher = more signal, called active from +8 up or from −8 down.
The nature of experiment [7]: E. coli acrAB mutant growth effects, primary screen, E. coli filamentation inducers, strain DRC39, OD650, 24 h (AID 1178).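 Note: growth measured as culture turbidity by optical density at 650 nm.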 Conditions: higher = more signal, called active from +8 up or from −8 down.
Experiment [8] in a line: E. coli acrAB mutant growth effects, primary screen, E. coli filamentation inducers, strain DRC39, OD650, 48 h (AID 1179).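 Note: screen aims at cell division blockers that make cells filament.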 To be noted: E. coli DRC39 delta-acrAB growth, higher = more signal, called active from +8 up or from −8 down.
Experiment [9] is described as follows: RPMI8226 myeloma cell viability, profiling panel, resazurin fluorescence, basal, 24 h, PK04 Diversity Set (AID 1180).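 Note: RPMI8826 multiple myeloma cell line at 5000 cells per well.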 To be noted: higher = more signal.
Experiment [10] has as its target E3 ubiquitin-protein ligase XIAP (Homo sapiens) (UniProt P98170). The experiment can be described thus: XIAP binders, primary screen, biophysical, small-molecule microarray, fluorescence 635 nm (AID 1181).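 Note: score merges 667 nm emission and signal to noise over triplicate slides.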 To be noted: small-molecule microarray binding, higher = more signal.
The test system of experiment [11] is XIP peptide (Xip251-270) binding. The experiment is described as follows: small-molecule binders of XIP peptide, primary screen, biochemical, small-molecule microarray, fluorescence 635/667 nm, 0.1 µg/mL protein (AID 1182). Conditions: fluorescent protein binding, 635 nm, higher = more signal, called active from +8 up or from −8 down.
Experiment [12] deals with XIP peptide (Xip251-270). The experiment can be described thus: small-molecule binders of XIP peptide, primary screen, biochemical, small-molecule microarray, fluorescence 635/667 nm, 0.5 µg/mL protein (AID 1183). To be noted: small-molecule microarray binding, fluorescence 635 nm; higher = more signal.
Experiment [13] is described as follows: Plasmodium falciparum growth inhibition, primary screen, strain 3D7, DAPI fluorescence, 100 nL (AID 1184).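 Note: parasites grown inside human red blood cells in medium with human serum.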 To be noted: P. falciparum 3D7 growth, 3 d, higher = more signal.
The target of experiment [14] is Homeobox protein Hox-A13 (Mus musculus) (UniProt Q62424). The experiment can be described thus: inhibitors of HoxA13-DNA binding, primary screen, biochemical, fluorescence polarization, labeled oligonucleotide (AID 1185). Conditions: 15 min, higher = more signal, called active from +8 up or from −8 down.
Sequence of Homeobox protein Hox-A13 (Mus musculus) (Q62424 whole entry, looked up): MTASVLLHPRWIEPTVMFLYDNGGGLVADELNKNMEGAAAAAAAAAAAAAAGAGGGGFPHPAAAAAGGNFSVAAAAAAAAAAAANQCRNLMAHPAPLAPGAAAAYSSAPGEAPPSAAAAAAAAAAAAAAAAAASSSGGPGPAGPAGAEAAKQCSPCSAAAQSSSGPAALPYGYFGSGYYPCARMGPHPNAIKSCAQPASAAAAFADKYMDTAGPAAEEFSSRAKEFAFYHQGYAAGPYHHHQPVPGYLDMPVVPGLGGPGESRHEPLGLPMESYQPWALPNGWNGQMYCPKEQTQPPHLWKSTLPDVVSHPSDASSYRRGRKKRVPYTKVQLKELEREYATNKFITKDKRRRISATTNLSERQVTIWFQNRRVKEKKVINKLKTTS
Experiment [15] in a line: inhibitors of hydroxyurea-induced Chk1 phosphorylation, primary screen, imaging, HeLa, phospho-Chk1 antibody, percent positive cells (AID 1186). Conditions: hydroxyurea-induced phospho-Chk1 immunofluorescence imaging, higher = more signal.
Experiment [16] is described as follows: inhibitors of hydroxyurea-induced Chk1 phosphorylation, primary screen, imaging, HeLa, phospho-Chk1 nuclear intensity (AID 1187). To be noted: hydroxyurea-induced phospho-Chk1 immunofluorescence imaging, higher = more signal.

The source made the active and inactive calls. Unless noted, the rule behind the calls is not given here.

Sequence of E3 ubiquitin-protein ligase XIAP (Homo sapiens) (P98170 whole entry, looked up): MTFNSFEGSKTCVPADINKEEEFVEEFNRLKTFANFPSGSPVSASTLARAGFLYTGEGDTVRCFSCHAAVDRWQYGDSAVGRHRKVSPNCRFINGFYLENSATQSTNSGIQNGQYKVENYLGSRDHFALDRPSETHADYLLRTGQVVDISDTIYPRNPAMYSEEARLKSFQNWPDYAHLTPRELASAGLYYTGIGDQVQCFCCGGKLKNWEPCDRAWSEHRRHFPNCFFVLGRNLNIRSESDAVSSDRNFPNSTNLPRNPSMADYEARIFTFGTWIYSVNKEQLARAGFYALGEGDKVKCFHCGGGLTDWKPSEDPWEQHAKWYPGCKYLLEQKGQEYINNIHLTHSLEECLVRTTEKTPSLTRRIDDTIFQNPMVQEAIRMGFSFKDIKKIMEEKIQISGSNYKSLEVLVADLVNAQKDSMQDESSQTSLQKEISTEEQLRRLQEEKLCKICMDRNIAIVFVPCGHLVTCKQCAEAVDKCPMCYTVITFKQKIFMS

As for `C=CC[C@]1(C(=O)OC)N=C(c2ccc(OCCCO)cc2)O[C@H]1c1ccccc1N=[N+]=[N-]`, the z-score in experiment [1] was -0.344; in experiment [2], -0.352 (inactive); in experiment [3] it was -0.455 (inactive); in experiment [5] it was 0.935 (inactive); in [6], 1.6 (inactive); in experiment [7], 0.0005 (inactive). The z-score in experiment [8] was -1.12 (inactive); in experiment [9] it was -0.406; in experiment [13] it was -2.21; in experiment [14] it was -3.31 (inactive); in experiment [15], -0.179 (inactive); in [16], 0.059 (inactive). In addition, the composite z-score is 0.823 (inactive) in [4], 0.509 in experiment [10], 1.61 (inactive) in experiment [11] and 0.867 in experiment [12].

As for `[N-]=[N+]=NCc1ccccc1C[C@]1(C(=O)NCc2ccccc2)N=C(c2ccc(OCCCO)cc2)O[C@H]1c1ccccc1CN=[N+]=[N-]`, the z-score was -0.907 in experiment [1]; 0.831 (inactive) in experiment [2]; -0.153 (inactive) in [3]; 1.32 (inactive) in [5]; 0.832 (inactive) in experiment [6]; 3.04 (inactive) in [7]. The z-score in experiment [8] was 1.01 (inactive); in [9], -0.28; in experiment [13], -2.24; in [14], 4.04 (inactive); in experiment [15] it was -0.347 (inactive); in experiment [16], 0.0031 (inactive). Also, the composite z-score in [4] was 0.238 (inactive); in experiment [10], -0.0559; in experiment [11] it was 0.99 (inactive); in experiment [12], 0.628.

For the compound `C=C(CCCC)C(=O)CC[C@H](OC(=O)c1cccnc1)c1ccc(CO)o1`, the z-score in experiment [1] was -0.476; in experiment [2], -1.58 (inactive); in [3] it was -0.464 (inactive); in experiment [5], 1.45 (inactive); in experiment [6], -0.497 (inactive); in experiment [7], -0.47 (inactive). Also, the z-score in experiment [8] is -0.34 (inactive); in [9], -0.643; in experiment [13], -0.198; in [14], -5.27 (inactive); in [15], 0.242 (inactive); in [16], 0.136 (inactive). The composite z-score in experiment [4] was -0.826 (inactive); in [10], 0.0343; in experiment [11], 0.437 (inactive); in experiment [12], 0.769.

`CC(C)CNC(=O)[C@@H]1c2ccccc2C(=O)N(CC23CC4CC(CC(C4)C2)C3)[C@H]1c1ccc(CO)cc1`: the z-score in [1] was 0.82; in [2], -1.17 (inactive); in experiment [3] it was 1.93 (inactive); in experiment [5], -0.397 (inactive); in [6], -0.0966 (inactive); in [7], 0.256 (inactive). The z-score in experiment [8] is 0.339 (inactive); in experiment [9], 0.281; in experiment [13], -2.11; in [14] it was -3.84 (inactive); in experiment [15], -0.282 (inactive); in experiment [16], -0.0264 (inactive). For the same compound, the composite z-score in experiment [4] is -0.42 (inactive); in experiment [10], -0.13; in [11], 0.41 (inactive); in experiment [12] it was 0.613.

Regarding `COc1cc2c(cc1O)C(c1ccc(CN3CCCC3)cc1)N(Cc1cccc(OC(F)(F)F)c1)CC2` (centres undefined), the z-score in [1] is -2.98; in experiment [2], -16.5 (active); in experiment [3], -9.24 (active); in experiment [5], -0.103 (inactive); in [6], -1.66 (inactive); in experiment [7] it was -4.72 (inactive). For the same compound, the z-score in experiment [8] is -3.03 (inactive); in experiment [9] it was -6.78; in [13], -2.1; in experiment [14], -2.99 (inactive); in experiment [15] it was 0.0325 (inactive); in experiment [16], 0.348 (inactive). For the same compound, the composite z-score in [4] was 0.364 (inactive); in experiment [10], 0.0673; in [11] it was -0.153 (inactive); in [12], 0.156.

For the compound `C=CC(CO)NC(=O)OCC1c2ccccc2-c2ccccc21` (centres undefined), the z-score in [1] was 0.072; in [2] it was -1.46 (inactive); in experiment [3], 0.358 (inactive); in experiment [5] it was 0.0117 (inactive); in experiment [6], -0.917 (inactive); in experiment [7], -0.712 (inactive). Moreover, the z-score in experiment [8] is -0.616 (inactive); in experiment [9], 0.388; in [13], 1.42; in experiment [14], 0.0393 (inactive); in experiment [15] it was 0.145 (inactive); in experiment [16] it was 0.42 (inactive). Moreover, the composite z-score is -1.28 (inactive) in [4], -0.125 in [10], 1.62 (inactive) in experiment [11] and 0.162 in [12].

For the compound `C[N+](C)(C)CCCCCCNC(=O)[C@H]1C[C@H]2C(=O)NCC(=O)N2[C@H]1c1cccc(OCCO)c1`, the z-score in [1] was 0.547; in experiment [2], -0.316 (inactive); in [3], -0.0342 (inactive); in experiment [5], -0.0743 (inactive); in experiment [6] it was 0.254 (inactive); in experiment [7], -0.129 (inactive). The z-score in [8] was -0.285 (inactive); in experiment [9], -0.252; in experiment [13], 0.138; in experiment [14], -3.97 (inactive); in [15], 0.145 (inactive); in experiment [16], 0.136 (inactive). In addition, the composite z-score in experiment [4] was -0.97 (inactive); in experiment [10], 0.0402; in [11], 1.32 (inactive); in [12], 0.695.

For the compound `CC(C)CNC(=O)[C@@H]1c2ccccc2C(=O)N(Cc2ccccc2)[C@H]1c1ccc(CO)cc1`, the z-score in experiment [1] is 0.768; in experiment [2], -0.21 (inactive); in experiment [3] it was -0.628 (inactive); in experiment [5], 0.388 (inactive); in experiment [6], -0.232 (inactive); in experiment [7], 0.278 (inactive). Also, the z-score was 0.0254 (inactive) in [8]; 0.19 in experiment [9]; -0.172 in experiment [13]; -1.68 (inactive) in experiment [14]; 0.212 (inactive) in [15]; -0.161 (inactive) in experiment [16]. Besides, the composite z-score in experiment [4] is 0.13 (inactive); in experiment [10] it was 0.0785; in experiment [11], 0.906 (inactive); in [12] it was 0.0309.

For `COCCOC(=O)N1C(=O)[C@@]2(c3ccccc31)[C@H](c1ccc(OCCO)cc1)N1[C@H](c3ccccc3)[C@H](c3ccccc3)OC(=O)[C@H]1[C@@H]2C(=O)N1CCN(c2ncccn2)CC1`, the z-score in [1] is 0.19; in [2] it was 1.03 (inactive); in experiment [3] it was -0.268 (inactive); in [5] it was 1.89 (inactive); in [6], 2.29 (inactive); in experiment [7] it was -0.441 (inactive). Also, the z-score in [8] was -0.849 (inactive); in experiment [9], 0.603; in experiment [13], -2.33; in experiment [14], -0.376 (inactive); in experiment [15], 0.0223 (inactive); in experiment [16] it was 0.242 (inactive). Moreover, the composite z-score in experiment [4] was -0.0117 (inactive); in [10], 0.0548; in [11], 0.522 (inactive); in [12], 0.772.
